Columns and labels:
Settings in all cases: concentration: 1 μM, replicates: in singlicate; n = 1
TAK1 = test system: T1, TAK1
T1 construct: gene MAP3K7

TAOK1 = test system: TAOK1
TAOK2 = test system: TAOK2
TAOK3 = test system: TAOK3
TBK1 = test system: TBK1
TEC = test system: TEC
TESK1 = test system: TESK1
TGFBR1 = test system: TGFBR1
TGFBR2 = test system: TGFBR2
TIE1 = test system: TIE1
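Also: KINOMEscan kinase panel screen.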

| Structure (SMILES) | %Inh (TAK1) [%] | %Inh (TAOK1) [%] | %Inh (TAOK2) [%] | %Inh (TAOK3) [%] | %Inh (TBK1) [%] | %Inh (TEC) [%] | %Inh (TESK1) [%] | %Inh (TGFBR1) [%] | %Inh (TGFBR2) [%] | %Inh (TIE1) [%] |
| --- | --- | --- | --- | --- | --- | --- | --- | --- | --- | --- |
| Nc1n[nH]c2ncc(-c3ccccc3)cc12 [SB-517081] | 0 | 0 | 9 | 2 | 13 | 6 | 37 | 0 | 0 | 18 |
| COc1ccc(CNC(=O)NC2CCN(c3ccnc(Nc4ccc(F)cc4)n3)C2)cc1 (stereo not drawn) [GSK1379706] | 6 | 0 | 0 | 0 | 27 | 17 | 7 | 46 | 0 | 12 |
| Nc1ncnc2c1ncn2-c1cccc2ccccc12 [SKF-97184] | 3 | 0 | 9 | 0 | 30 | 0 | 0 | 40 | 11 | 0 |
| COc1cc(Nc2nccc(N3CCC(NC(=O)C(C)c4ccc(Cl)cc4)C3)n2)cc(OC)c1OC (stereo not drawn) [GSK1379757] | 0 | 0 | 0 | 0 | 14 | 0 | 27 | 0 | 0 | 10 |
| CN1C(=O)C(Nc2ccccc2)=C(c2ccccc2)C1=O [SB-300079] | 0 | 0 | 34 | 0 | 21 | 0 | 2 | 22 | 0 | 0 |
| O=C(Nc1ccc2c(c1)OCO2)NC1CCN(c2ccnc(NCc3ccc(F)cc3)n2)CC1 [GSK1379859] | 0 | 0 | 0 | 2 | 2 | 0 | 0 | 0 | 0 | 0 |
| COc1ccc(-c2cc3c(C)nc(N)nc3n([C@H]3CC[C@H](O)CC3)c2=O)cn1 | 21 | 0 | 0 | 0 | 90 | 0 | 7 | 0 | 6 | 0 |
| CCC(=O)c1c(-c2ccccc2)c2cc(Cl)ccc2c(=O)n1Cc1cc(S(C)(=O)=O)n(CCC(C)(C)O)n1 | 31 | 9 | 0 | 0 | 20 | 6 | 21 | 6 | 19 | 16 |
| Nc1ncnc2c1ncn2-c1cccc(F)c1 [SKF-97560] | 0 | 19 | 0 | 0 | 23 | 3 | 15 | 12 | 0 | 0 |
| O=c1cc(N2CCOCC2)nc2n(Cc3ccc(F)c(Cl)c3)ccn12 [GSK2297099] | 2 | 0 | 0 | 0 | 17 | 12 | 12 | 35 | 0 | 0 |
| O=C(NCCNc1ccnc(Nc2ccc(F)cc2)n1)Nc1ccc2c(c1)OCO2 [GSK1379882] | 0 | 0 | 0 | 0 | 30 | 4 | 96.3 | 0 | 0 | 0 |
| Cc1nn2c(=O)cc(N3CCOCC3)nc2n1Cc1cccc(Cl)c1Cl [GSK2342769] | 0 | 0 | 0 | 0 | 11 | 0 | 10 | 0 | 44 | 12 |
| COc1cc2ncn(-c3cc(OCc4ccncc4Br)c(C(N)=O)s3)c2cc1OC [GW854278] | 0 | 4 | 0 | 0 | 24 | 2 | 26 | 17 | 0 | 31 |
| CCC(=O)c1c(-c2ccccc2)c2cc(Cl)ccc2c(=O)n1Cc1cc(S(C)(=O)=O)n(CC(N)=O)n1 | 0 | 0 | 15 | 0 | 12 | 0 | 0 | 0 | 0 | 0 |
| COC(=O)c1c(-c2ccccc2)c2cc(Br)ccc2c(=O)n1Cc1ccc(NC(=O)CCC(=O)O)cc1 | 19 | 0 | 0 | 0 | 22 | 10 | 39 | 10 | 0 | 0 |
| CN(C)c1cc(-c2ccc3c(N)n[nH]c3c2)nc(N)n1 [GSK2219329] | 0 | 0 | 0 | 0 | 9 | 1 | 76 | – | 0 | 0 |
| OCCCNc1nccc(-c2c(-c3cccc(C(F)(F)F)c3)nn3cc(C(F)(F)F)ccc23)n1 [GW630813] | 0 | 0 | 0 | 0 | 10 | 0 | 11 | 0 | 0 | 0 |
| O=C(NCc1cccs1)c1cc(C(=O)c2c(Cl)cccc2Cl)c[nH]1 [GW823670] | 0 | 0 | 7 | 0 | 6 | 0 | 0 | 27 | 0 | 8 |

| Structure (SMILES) | %Inh (TAK1) [%] | %Inh (TAOK1) [%] | %Inh (TAOK2) [%] | %Inh (TAOK3) [%] | %Inh (TBK1) [%] | %Inh (TEC) [%] | %Inh (TESK1) [%] | %Inh (TGFBR1) [%] | %Inh (TGFBR2) [%] | %Inh (TIE1) [%] |
| --- | --- | --- | --- | --- | --- | --- | --- | --- | --- | --- |
| COc1cccc(C2=C(Nc3cccc(C(=O)O)c3)C(=O)NC2=O)c1 [SB-390770] | 0 | 0 | 0 | 0 | 12 | 0 | 28 | 1 | 0 | 27 |
| Cc1ccccc1COc1cc(-n2cnc3cc(Cl)ccc32)sc1C(N)=O [GW813349] | 0 | 0 | 3 | 0 | 22 | 0 | 7 | 28 | 0 | 11 |
| COc1ccc(-c2cc3c(C)nc(N)nc3n([C@H]3CC[C@H](OCCO)CC3)c2=O)cn1 | 19 | 0 | 0 | 0 | 6 | 0 | 6 | 0 | 3 | 0 |
| CC(C)(C)c1ccc(C(=O)Nc2cn3cc(-c4ccccc4)ccc3n2)cc1 | 0 | 0 | 4 | 0 | 38 | 19 | 8 | 0 | 8 | 0 |
| C[C@@H]1CC[C@H](C(=O)NC2CCCCC2)CN1c1cc(-c2ccc3c(N)n[nH]c3c2)nc(N)n1 [GSK2291363] | 0 | 0 | 0 | 0 | 30 | 9 | 34 | 16 | 0 | 15 |
| COc1cc2nccc(Nc3cccc(Oc4ccccc4)c3)c2cc1OC.Cl [GW284543] | 0 | 0 | 0 | 0 | 0 | 45 | 3 | 41 | 0 | 9 |
| Nc1ncnc2c1ncn2-c1ccc(Cl)cc1 [AH2635] | 0 | 0 | 0 | 0 | 15 | 9 | 4 | 0 | 6 | 0 |
| COc1ccc(-n2cnc3c(N)ncnc32)cc1 [SKF-97236] | 30 | 20 | 1 | 21 | 9 | 0 | 3 | 0 | 23 | 23 |
| Cc1ccc(Oc2ccc(Nc3ncnc4cc[nH]c34)cc2C)cn1 | 30 | 0 | 0 | 0 | 30 | 6 | 13 | 2 | 0 | 0 |
| COc1cc2ncn(-c3cc(OCc4ccncc4)c(C(N)=O)s3)c2cc1OC [GSK336313] | 0 | 0 | 0 | 0 | 19 | 6 | 0 | 5 | 0 | 100 |
| Nc1nc(-c2ccccc2F)c(-c2ccnc3ccccc23)s1 [GW560459] | 0 | 0 | 0 | 0 | 20 | 0 | 12 | 16 | 0 | 0 |
| CCCNC(=O)Nc1ccc(Oc2ncnc3ccn(C)c23)cc1 | 22 | 0 | 0 | 0 | 13 | 1 | 0 | 8 | 0 | 0 |
| Nc1nccc2scc(-c3ccc4c(c3)CCN4C(=O)Cc3ccccc3)c12 [GSK2576924] | 1 | 2 | 17 | 10 | 2 | 16 | 0 | 7 | 0 | 55 |
| O=C(Nc1n[nH]c2nc(-c3ccccc3)c(Cl)cc12)C1CC1 [SB-734909] | 8 | 0 | 0 | 0 | 38 | 0 | 6 | 0 | 0 | 0 |
| Cc1cccc(-c2nc(Nc3ccc4c(cnn4C)c3)c3ccccc3n2)n1 [GW876731] | 23 | 12 | 0 | 0 | 0 | 0 | 6 | – | 0 | 0 |
| CCC(=O)c1c(-c2ccccc2)c2cc(Cl)ccc2c(=O)n1Cc1ccc(C(=O)O)cc1 | 0 | 0 | 0 | 0 | 0 | 10 | 6 | 11 | 0 | 0 |
| Fc1cccc(CSc2nnc(-c3ccc4c(c3)CCO4)o2)c1 | 32 | 0 | 0 | 0 | 19 | 20 | 0 | 11 | 28 | 8 |
